The results in this text go back to PubChem BioAssay AID652104 (National Center for Advancing Translational Sciences (NCATS), 2013).

The campaign covered roughly 410,000 compounds. About 7,200 (1.8%) were called active. Not shown: some 7% with an inconclusive outcome. This excerpt belongs to a sample that is enriched for actives. Values without a mark were called inactive. Calls come from the whole dose curve; as a rule, active = well fitted activation curve with a large enough effect; inconclusive = small, poorly fitted or top-dose-only effect, or another doubt; inactive = no such curve, though single readings can be large or run the other way.
Potency is the fitted concentration of half-maximal effect.

The nature of this assay: qHTS of TDP-43 Inhibitors. For growth rescue (activation): % of control where 0% means no effect. Note: nearly all actives have a fitted effect of over 50% in size. The following applies: TDP-43 expressing yeast growth rescue, BacTiter-Glo, 24 h; series mostly up to 46.1 µM; growth rescue (activation): at the top concentration. An outline of the steps:
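Cell-based yeast growth screen: TDP-43 expression induced in galactose, inoculum OD600=0.02 after raffinose pregrowth to mid-log. Read-out BacTiter-Glo luminescence at 24 hr, 30 deg C; inhibition of toxicity seen as signal increase.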
In general terms: qHTS replaces the single test concentration by a dilution series.
For `COc1cc(OC)c(N(C)C(=O)c2cc3c(=O)oc4ccccc4c3s2)cc1Cl`, the “growth rescue (activation)” value is 14.8%. The same measure, in the same setting: in the case of `CCOC(=O)CSc1nc2ccc(C)cc2n2cnnc12` it was 0.643%; in that of `O=C1C2C3C=CC(C4CC34)C2C(=O)N1c1nccs1` (stereo not drawn), 21.6%; in that of `Cn1c(=O)c2c(nc(SCC(=O)Nc3ccc(F)cc3)n2Cc2ccc(Cl)cc2)n(C)c1=O`, 12.5%. On to `COc1cc(/C(=C/c2ccccc2)c2ccccc2)c2c(c1)oc1ccccc12`, for which the “growth rescue (activation)” value was -12.2%.

On to `Cc1c(-c2nc(-c3ccc4c(c3)OCO4)no2)nnn1-c1ccc(Br)cc1F`, for which the “growth rescue (activation)” value is 13.5%.

With `CC(C)Cn1c(C2CC(=O)N(c3ccccc3Cl)C2)nc2ccccc21` (stereo not drawn), the “growth rescue (activation)” value was 25.5%. Turning to `COCOCCn1cc(CN2CCS(=O)(=O)N(Cc3ccc(-c4ccc(OC)cc4)cc3)C(CC(C)C)C2=O)nn1` (stereo not drawn), the “growth rescue (activation)” value was 25.3%. With `Cc1ccc(COc2ccc(C(=O)NN)cc2)cc1`, the Potency is 15.8 µM (active). `Cc1cccc(OCCCC(=O)Nc2sc3c(c2C(N)=O)CCC(C)C3)c1` (stereo not drawn): the “growth rescue (activation)” value is 10.1%. For `Cc1ccc(-c2cnc(C3CC3)o2)cc1S(=O)(=O)Nc1cccc(C)c1C`, the “growth rescue (activation)” value was 17%. Turning to `COc1cccc(C(=O)NCC(=O)OCc2cc(=O)n3ccsc3n2)c1`, the “growth rescue (activation)” value was 3.19%. For `CC(C)CC(=O)NCC(c1ccc2c(c1)OCO2)N1CCN(c2ccc(F)cc2)CC1` (stereo not drawn), the “growth rescue (activation)” value is -8.52%. For `CCOc1ccc(N(CC)S(=O)(=O)N2CCCC(C(=O)Nc3ccc(C(C)=O)cc3)C2)cc1` (stereo not drawn), the “growth rescue (activation)” value is 2.83%.

On to `CCOc1ccc(C(=O)NC2CCN(CC(=O)NCc3cccs3)CC2)cc1`, for which the “growth rescue (activation)” value is -6.15%. On the same count and under the same terms, in the case of `COc1ccc(N(CC(=O)N2CCCCCC2)S(=O)(=O)c2ccccc2)cc1` it was -22.5%. Turning to `O=C(CSc1nccn1-c1ccc(F)cc1)Nc1cccc2ccccc12`, the Potency is 17.8 µM (active).

With `O=C1c2ccccc2S(=O)(=O)N1CC(O)Cn1c2ccccc2c2ccccc21` (stereo not drawn), the Potency is 11.2 µM (active). Consider `O=C(NCCc1ccccc1)c1ccc2c(c1)N(Cc1ccc(F)cc1)C(=O)c1ccccc1S2(=O)=O`, for which the “growth rescue (activation)” value is 3.53%. The same measure, in the same setting: the same measure for `N/C(Cc1ccc([N+](=O)[O-])cc1)=N\OC(=O)COc1ccc2ccccc2c1`: 14.2%; for `COc1ccccc1N1CCN(C2C(=O)c3ccccc3N2C(C)=O)CC1` (stereo not drawn): 25.8%. For `Nc1ccc2c(c1)C(O)c1ccc(Cl)cc1-2` (stereo not drawn), the Potency is 20 µM (active).

On to `Cc1c(NC(=O)CCC2CCCCC2)cc(C(=O)N2CCOCC2)cc1[N+](=O)[O-]`, for which the “growth rescue (activation)” value was -2.9%. On the same count and under the same terms, in the case of `C/C(=N\N)c1c(-c2ccccc2)c2cc(Br)ccc2[nH]c1=O` it was -15.3%. For `COc1ccc(OCC(=O)NCCS(=O)(=O)N2CCN(c3ccc(F)cc3)CC2)cc1`, the “growth rescue (activation)” value was -10.2%. As for `COc1ccc(C2=NN(C(C)=O)C(c3ccccc3)C2)cc1` (stereo not drawn), the Potency is 14.1 µM (active). Take `CCS(=O)(=O)N1CCc2cc(C(=O)NCc3ccc(C)cc3)ccc21`: the “growth rescue (activation)” value was 20.1%. Consider `O=C(Nc1cccc2ccccc12)NC1CC1`, for which the “growth rescue (activation)” value is 4.47%. Consider `Cc1ccc(C=O)c([B-](F)(F)F)c1`, for which the Potency is 11.2 µM (active). `CCOc1ccc(NC(=O)C(CC(C)C)N2Cc3ccccc3C2=O)cc1` (stereo not drawn): the “growth rescue (activation)” value is 5.28%. The same measure, in the same setting: the same measure for `CCc1nccn1S(=O)(=O)c1cc(Br)ccc1Br`: -1.87%; for `COC(=O)c1c(NC(=O)c2cc(=O)c3c(C)cc(C)cc3o2)sc2c1CCCC2`: 0%; for `Cc1ccc(Cl)cc1N1CCN(S(=O)(=O)c2cc3[nH]c(=O)c(=O)[nH]c3cc2C)CC1`: 4.73%.

As for `Cc1ccc(Cl)cc1N1CCN(C(=O)c2cn(C)c3ccc(S(=O)(=O)N(C)C4CCCCC4)cc3c2=O)CC1`, the “growth rescue (activation)” value was -6.86%. As to `O=C(Nc1nnc(-c2ccc(Cl)cc2)o1)c1ccccc1Br`, the Potency was 7.08 µM (active). Consider `CCCn1c(=O)c(-c2ccccc2)c(O)c2ccccc21`, for which the Potency is 22.4 µM (active).

With `COc1ccc(CCNc2nc3c(-c4cccc(F)c4)nnn3c3ccccc23)cc1OC`, the “growth rescue (activation)” value was 17.4%. Consider `CCOc1ccc(CNCc2c(C(=O)O)c(C)n(Cc3cccc(OC)c3)c2C)cc1OC`, for which the “growth rescue (activation)” value is 20.8%. Turning to `O=C(O)COCC(=O)NCc1csc2ccc(Cl)cc12`, the “growth rescue (activation)” value was -10.6%.

Regarding `CCOc1ccc(C(=O)N2CCN(CCc3ccccn3)CC2)cc1`, the “growth rescue (activation)” value was 19.5%. Turning to `Cn1c(=O)c(C(=O)Nc2ncccn2)c(O)c2ccccc21`, the “growth rescue (activation)” value was -9.83%. In the case of `COc1ccc(NC(=O)N2CCCC(c3nc(-c4ccc(F)cc4)no3)C2)cc1` (stereo not drawn), the “growth rescue (activation)” value was -8.68%.

On to `O=C(Nc1cc(C(F)(F)F)ccc1Cl)c1ccc2c(c1)CCN2S(=O)(=O)c1ccccc1`, for which the “growth rescue (activation)” value was 0.492%.

`CCc1c(-c2ccc(F)cc2)ncn1Cc1cccc(-c2ccccc2)c1`: the Potency is 15.8 µM (active).

`CCOc1cc(C2C(C(=O)Nc3ccc(OC)cc3)=C(C)Nc3nc(SC)nn32)ccc1O` (stereo not drawn): the “growth rescue (activation)” value is 26.8%. The same measure, in the same setting: in the case of `CCN(CC)C(=O)CSc1nc2ccsc2c(=O)n1Cc1ccccc1Cl` it was 13.3%; in that of `COc1cccc(CNC(=O)C2CCN(S(=O)(=O)c3ccc4c(ccn4C)c3)CC2)c1`, 25.2%; in that of `COC(=O)c1cnn(-c2ccc(C(=O)Nc3ccc(OC(F)(F)F)cc3)cc2)c1N`, 12.1% [at 9.22 µM]. As to `O=C(Oc1ccc(Br)cc1C(=S)N1CCOCC1)c1cccc([N+](=O)[O-])c1`, the “growth rescue (activation)” value is 11%. The same measure, in the same setting: in the case of `CC(=O)N1CCCc2cc(S(=O)(=O)N3CCC(C(=O)NC4CCCCC4)CC3)ccc21` it was 19.1%; in that of `Cc1cc(C)cc(OCC(=O)Nc2nc(-c3ccc(F)cc3)ns2)c1`, 6.88%; in that of `CCc1cccc(C)c1Nc1c(-c2ccc(N(C)C)cc2)nc2ncccn12`, -4.39%. With `O=C(c1ccc(Cl)cc1)n1nc(-c2cccnc2)nc1NCc1ccc(F)cc1`, the “growth rescue (activation)” value is 14%. For `C=CCNc1nc(N)c([N+](=O)[O-])c(NC2CCCCC2)n1`, the Potency was 7.08 µM (active). In the case of `Cc1ccc2cccc(NC(=O)C(C)Oc3ccc(C)c(C)c3)c2n1` (stereo not drawn), the “growth rescue (activation)” value was 20%. Still for that read-out and setting: the same measure for `S=C(Nc1cccc(Br)c1)N1CCn2cccc2C1c1cccnc1` (stereo not drawn): 14.8%; for `COc1cccc(C(=O)Oc2cc(C)[nH]c(=O)c2[N+](=O)[O-])c1`: -7.6%. For the molecule `CCCCC(CC)CNC(=O)C1CCN(S(=O)(=O)c2cccc3nsnc23)CC1` (stereo not drawn), the “growth rescue (activation)” value was -7.96%.

In the case of `CS(=O)(=O)N(CC(=O)N1CCN(c2cccc(Cl)c2)CC1)c1ccccc1`, the “growth rescue (activation)” value was -13.1%. As to `Cc1ccc(NC(=O)COc2ccc(-n3ccnc3)cc2)cc1Cl`, the “growth rescue (activation)” value was -4.75%. As to `Cc1cccc(N2CCN(c3c(CN4CCCC4)c(=O)oc4ccccc34)CC2)c1C`, the “growth rescue (activation)” value was 9.53%. `COc1ccccc1CNC(=O)CCCn1c(=O)c2ccccc2n(CC(=O)Nc2ccc(C)cc2Cl)c1=O`: the “growth rescue (activation)” value was 9.64%. In the case of `CCc1ccc(NC(=O)c2cnc3c(-c4ccccc4)c(C)nn3c2C)cc1`, the “growth rescue (activation)” value was 20.4%.

As to `COc1cccc(C(NC(C)=O)c2nc(-c3ccccc3OC)cs2)c1` (stereo not drawn), the “growth rescue (activation)” value is 13.7%. With `CCOc1ccc(/C=C/C(=O)N(CC)CC(=O)NCc2cccs2)cc1OC`, the “growth rescue (activation)” value is 0%.

For `Brc1ccc(Nc2c3c(nc4ncnn24)CCC3)cc1`, the Potency was 12.6 µM (active).

Turning to `CCOC(=O)c1c(C)[nH]c(C)c1S(=O)(=O)NCC(=O)NCc1cccc(C)c1`, the “growth rescue (activation)” value is -15.8%. As to `COc1ccc(CCNc2cc(C)nc3c(-c4ccc(Cl)cc4)c(C)nn23)cc1OC`, the Potency was 20 µM (active).

On to `CCCCNC(=O)CSc1nc2cc3c(cc2c(=O)n1CCCCCC(=O)NCc1ccc2c(c1)OCO2)OCO3`, for which the “growth rescue (activation)” value was 18.1%. On the same count and under the same terms, in the case of `Cc1cc2oc(C(=O)N(Cc3ccc(Cl)cc3)Cc3ccco3)c(C)c2cc1Cl` it was 17.3%; in that of `COC(=O)C1=CN(c2ccc(F)c(F)c2)C=C(C(=O)OC)C1c1ccc([N+](=O)[O-])cc1`, 4.3%; in that of `CCOC(=O)c1cc(NC(=O)c2ccc(F)cc2)c(=O)n2c1oc1ccccc12`, 19%. With `Cc1cc(C=O)c(C)n1-c1ccc(NC2CCCCC2)c([N+](=O)[O-])c1`, the Potency is 35.5 µM (active). `COc1cc(OC)cc(-c2nc3nc(C)c(CCC(=O)Nc4ccccc4)c(C)n3n2)c1`: the “growth rescue (activation)” value is 1.76%. As for `O=C(Cc1ccc(Cl)cc1)Nc1ccc2nn(-c3ccc(Cl)cc3)nc2c1`, the “growth rescue (activation)” value was 5.59%. Consider `COC(=O)c1ccc(CSc2nncn2N)cc1`, for which the “growth rescue (activation)” value is -10.7%. With `O=C(COc1ccc(F)cc1Br)NCC1COc2ccccc2O1` (stereo not drawn), the Potency was 22.4 µM (active). As for `CCCCS(=O)(=O)c1oc(-c2cccs2)nc1S(=O)(=O)c1ccccc1`, the “growth rescue (activation)” value is 9.11%. For the molecule `COc1ccc(NC(=O)c2cc3cc(C)ccc3n2C)cc1`, the growth rescue (activation) is 2.24% [at 9.22 µM]. Consider `Cc1cc(OC(=O)c2ccc(OC(C)C)cc2)c([N+](=O)[O-])c(=O)[nH]1`, for which the Potency is 22.4 µM (active). In the case of `Cc1nnc(SCc2cccc(Cl)c2)n(N)c1=O`, the “growth rescue (activation)” value was -2.32%.

Consider `Cc1ccc(NC(=O)C2CCN(S(=O)(=O)c3cc(-c4noc(C)n4)ccc3C)CC2)c(C)c1`, for which the “growth rescue (activation)” value is -6.47%. As to `CC(C)CC(N=C1NC(C)(C)Cc2ccccc21)C(=O)O` (stereo not drawn), the “growth rescue (activation)” value was -13.2%. As to `CCOc1ccc(N(CC)S(=O)(=O)N2CCCC(C(=O)NCc3ccc(Cl)cc3)C2)cc1` (stereo not drawn), the “growth rescue (activation)” value is -15.1%. Regarding `Cc1nn(C(=O)c2c(F)cccc2F)c(C)c1S(=O)(=O)N1CCOCC1`, the “growth rescue (activation)” value was 21.3%.

As for `O=C(/C=C/c1ccc(Cl)c([N+](=O)[O-])c1)c1cccnc1`, the Potency is 3.16 µM (active). As for `CC(=O)c1cccc(NC(=O)c2nc(-c3ccccc3)n(-c3cccc(C)c3)n2)c1`, the Potency was 22.4 µM (active).

In the case of `O=C(Cn1c(=O)n(-c2ccc(F)cc2)c(=O)c2sccc21)Nc1cccc(C(F)(F)F)c1`, the “growth rescue (activation)” value was 7.37%. Still for that read-out and setting: in the case of `COc1cccc(NC(=O)Cn2c(=O)cc(C)c3c(C)nn(-c4cccc(F)c4)c32)c1` it was 3.17%; in that of `CC1CCc2noc(NC(=O)c3ccc([N+](=O)[O-])cc3)c2C1` (stereo not drawn), 6.42%. In the case of `COc1ccccc1C1C(C(=O)N2CCCCC2)=C(C)Nc2nc3ccccc3n21` (stereo not drawn), the “growth rescue (activation)” value was 15.8%. As for `Cc1ccc(NC(=O)CSc2nnc3[nH]c(=O)cc(C)n23)cc1Cl`, the “growth rescue (activation)” value is 21.8%.

In the case of `CCOCCCn1c(SCC(=O)Nc2ccc(CC)cc2)nc2ccccc2c1=O`, the “growth rescue (activation)” value is 8.55%. On to `Cc1cccc(CCNC(=O)c2ccc3c(c2)nc2n3CCC(C)C2)c1` (stereo not drawn), for which the “growth rescue (activation)” value is 5.91%. Take `Cc1c(CNC2CCCCC2)c(C(=O)O)c(C)n1Cc1cccc(Cl)c1`: the “growth rescue (activation)” value was -1.7%.

For the molecule `COCCCNC(=O)c1ccc2c(c1)ncn2-c1ccccc1OC`, the “growth rescue (activation)” value was 7.43%. The same measure, in the same setting: the same measure for `CCOC(=O)c1ccc(NC(=O)Cn2cc(S(=O)(=O)Cc3ccccc3F)c3ccccc32)cc1`: 19%. Take `N#Cc1ccc(C2=CC(=O)C[C@H](c3ccc(Cl)cc3)C2)cc1`: the Potency was 17.8 µM (active).
